# Assay results reported in PubChem BioAssay (NCATS).
# Calls of active or inactive are those of the source. Calls come from the whole dose curve.
# Test: qHTS drug screen for cell cycle checkpoint inhibitors in PARPi-resistant BRCA-mutant ovarian cancer cell lines. (AID 1963452)
# Settings: PEO1/OlaR viability, CellTiter-Glo luminescence, 96 h, stronger effect = lower value
# Text: Women's Malignancies Branch, Center for Cancer Research (CCR),
# National Cancer Institute (NCI), National Institutes of Health (NIH), Bethesda, MD
# Poly (ADP-ribose) polymerase inhibitors (PARPis) have changed the treatment paradigm in breast cancer gene (BRCA) - mutant high-grade serous ovarian carcinoma (HGSC). However, most patients eventually develop resistance to PARPis, highlighting an unmet need for improved therapeutic strategies. Using high-throughput drug screens, we identified ataxia telangiectasia and rad3-related protein/checkpoint kinase 1 (CHK1) pathway inhibitors as cytotoxic and further validated the activity of the CHK1 inhibitor (CHK1i) prexasertib in PARPi-sensitive and -resistant BRCA-mutant HGSC cells and xenograft mouse models. CHK1i monotherapy induced DNA damage, apoptosis, and tumor size reduction. We then conducted a phase 2 study (NCT02203513) of prexasertib in patients with BRCA-mutant HGSC. The treatment was well tolerated but yielded an objective response rate of 6% (1 of 17; one partial response) in patients with previous PARPi treatment. […] BRCA reversion mutation in previously PARPi-treated BRCA-mutant patients was not associated with resistance to CHK1i.
# Among others, 1082 oncology drugs, both approved and investigational, were prioritized based on their status in clinical trial development. […] Drugs with average Z-AUC values less than -1.0 in all three cell lines were classified as "hits" resulting in 151 oncology drug hits. The screen also confirmed cross-resistance between olaparib and other PARPis (rucaparib, niraparib, and talazoparib) in PARPi-resistant PEO1/OlaR and PEO4.
# [1] G. L. Lin, K. M. Wilson, M. Ceribelli, B. Z. Stanton, P. J. Woo, S. Kreimer, E. Y. Qin, X. Zhang, J. Lennon, S. Nagaraja, P. J. Morris, M. Quezada, S. M. Gillespie, D. Y. Duveau, A. M. Michalowski, P. Shinn, R. Guha, M. Ferrer, C. Klumpp-Thomas, S. Michael, C. McKnight, P. Minhas, Z. Itkin, E. H. Raabe, L. Chen, R. Ghanem, A. C. Geraghty, L. Ni, K. I. Andreasson, N. A. Vitanza, K. E.Warren, C. J. Thomas, M. Monje, Therapeutic strategies for diffuse midline glioma from high-throughput combination drug screening. Sci. Transl. Med. 11, (2019).
# [2] T. M. Yamamoto, A. McMellen, Z. L. Watson, J. Aguilera, R. Ferguson, E. Nurmemmedov, T. Thakar, G. L. Moldovan, H. Kim, D. M. Cittelly, A. M. Joglar, E. P. Brennecke, H. Wilson, K. Behbakht, M. J. Sikora, B. G. Bitler, Activation of Wnt signaling promotes olaparib resistant ovarian cancer. Mol. Carcinog. 58, 1770 - 1782 (2019).
# PROTOCOL TABLE (as described by Inglese J, Shamu CE and Guy RK. 2007)
# SEQUENCE No. (e.g., 1, 2, 3, etc.); […] (e.g., Cells, Incubation, Reagent, etc.); VALUE; DESCRIPTION.
# 1; Compounds; 20nL; 1536-well white tissue culture-treated plates.
# 2; Cells; 5 uL; PEO1, PEO4, and PEO1/OlaR cells at 600 cells per well.
# 3; Incubation; 96 hr; 37C, 95% humidity, 5% CO2.
# 4; Reagent; 3 uL; CellTiter-Glo (Promega).
# 5; Incubation; 15 min; room temperature.
# 6; Detection; Luminescence, PHERAstar (BMG Labtech) plate reader.
# NOTES (numbers refer to Sequence numbers above)
# 1. MIPE 5.0 compounds were acoustically dispensed by Echo Acoustic Liquid Handler (Beckman Coulter Life Sciences). Each compound was plated at an 11-point concentration range with 1:3 dilution. Bortezomib, a proteasome inhibitor (final concentration, 20 uM), was used as a positive.
# 2. PEO1, PEO4, and PEO1/OlaR were trypsinized and dispensed in 5 uLof growth medium using a Multidrop Combi dispenser at a density of 600 cells per well to allow compounds to be present during the exponential growth phase.
# 3. Plates were incubated for 96 hours at standard incubator conditions and covered by a stainless steel gasketed lid to prevent evaporation.
# 4. Three microliters of CellTiter-Glo (Promega) were added to each well.
# 5. Plates were incubated at room temperature for 15 min with a stainless-steel lid in place.
# 6. Luminescence readings were taken using PHERAstar (BMG Labtech). […]
# [1] = measured here: PEO1 parental Z-AUC
Structure (SMILES),Z-AUC,Z-AUC [1],Z-AUC (measured here: PEO4 Z-AUC)
Cn1cc(-c2ccc(S(=O)(=O)n3ccc(/C=C/C(=O)Nc4ccccc4N)c3)cc2)cn1,0.896 (inactive),1.17,0.999
O=C(Cc1cccc(OC(F)(F)F)c1)Nc1ccc(CCCCc2nnc(NC(=O)Cc3ccccn3)s2)nn1,-1.13 (inactive),-1.01,-1.03
COc1ccc(CNc2nc(N(CCO)CCO)nc3c2ncn3C(C)C)cc1,-0.772 (inactive),-0.866,-0.51
COc1cc2ncnc(Nc3ccc(O)c(Br)c3)c2cc1OC,-0.393 (inactive),0.024,-0.318
CCCc1cc(C)[nH]c(=O)c1CNC(=O)c1cc(-c2ccc(N3CCN(C(C)C)CC3)nc2)cc2c1cnn2C(C)C,0.233 (inactive),0.123,0.0189
CN1C(=O)c2sccc2N(C)c2nc(Nc3ccc(S(N)(=O)=O)cc3)ncc21,-1.71 (inactive),-0.96,-1.18
O=C(NCCCNc1nc(Nc2cccc(CN3CCOCC3)c2)ncc1C1CC1)C1CCC1,-0.249 (inactive),-0.12,-0.429
CCC[C@H](N[C@H]1CCc2cc(F)cc(F)c2C1)C(=O)Nc1cn(C(C)(C)CNCC(C)(C)C)cn1,-0.27 (inactive),0.0318,-0.108
Cn1ncc(Cl)c1-c1cc(C(=O)NC(CN)Cc2ccc(F)c(F)c2)oc1Cl (configuration not stated),0.713 (inactive),0.319,0.353
CN1CCN(C2CCN(C(=O)Nc3cc(Oc4ccc(NC(=O)C5(C(=O)Nc6ccc(F)cc6)CC5)c(F)c4)ccn3)CC2)CC1,0.53 (inactive),0.13,-0.114
NC(=O)c1ccccc1Nc1ccnc(Nc2cccc(O)c2)n1,-1.9 (inactive),-1.44,-1.66
Cc1cc(-c2cc(OC(=O)c3ccccc3)ccc2Cl)cc2nnc(Nc3ccc(OCCN4CCCC4)cc3)nc12,-0.528 (inactive),0.132,-1.13
O=C1Nc2nc(-c3c(O)cccc3OCC3CC3)cc([C@@H]3CCCNC3)c2CO1,0.934 (inactive),0.63,0.451
CN[C@H]1CC[C@@H](c2ccc(Cl)c(Cl)c2)c2ccccc21,0.0758 (inactive),0.141,-0.265
